D1 antag: Antagonist of Human D 1 Dopamine Receptor: qHTS; D(1A) dopamine receptor (Homo sapiens), P21728; HEK293 TREx D1 cells, calcium flux, dopamine EC80; stronger effect = lower value; activity change, negative = inhibition, % at 10 µM; 360,000 tested, 3.2% active; AID 504652, 2011; in the data active means activity change below about -30%; further: on the % scale 0 is the no-effect control and ±100 the full control effect
Target sequence (P21728 whole entry, looked up): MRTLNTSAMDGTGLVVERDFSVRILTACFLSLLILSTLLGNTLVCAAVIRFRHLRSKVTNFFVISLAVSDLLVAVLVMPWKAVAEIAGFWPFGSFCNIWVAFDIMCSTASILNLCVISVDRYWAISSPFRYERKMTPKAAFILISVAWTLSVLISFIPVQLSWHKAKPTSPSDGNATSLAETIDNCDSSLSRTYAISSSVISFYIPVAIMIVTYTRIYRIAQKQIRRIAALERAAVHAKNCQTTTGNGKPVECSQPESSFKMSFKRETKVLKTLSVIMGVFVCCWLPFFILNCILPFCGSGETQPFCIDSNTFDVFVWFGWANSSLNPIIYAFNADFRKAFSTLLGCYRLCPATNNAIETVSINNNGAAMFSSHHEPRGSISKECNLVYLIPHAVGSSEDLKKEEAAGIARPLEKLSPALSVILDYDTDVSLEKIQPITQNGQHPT
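HEK293 T-REx cells expressing inducible, force-coupled D1 receptor; no-wash Ca dye, 30–90 min RT. Cmpd → 180 s read at 1 Hz → EC80 DA → 180 s read.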
TRHR ag: qHTS for Small Molecule Agonists and Allosteric Enhancers of Human TRH Receptor: Primary Screen for Agonists; TRHR cells, calcium flux fluo-8, FDSS agonist mode; activation, % at 2 µM; 360,000 tested, 0.18% active; further: 0% is about no effect
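TRHR-expressing cells loaded with fluo-8 calcium dye; 23 nL library compound pin-transferred, kinetic FDSS fluorescence (Ex 480/Em 530) recorded about 180 s for agonist-induced calcium release, before a 10 nM TRH EC20 addition for potentiator mode.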
TRHR enhancer: qHTS for Small Molecule Agonists and Allosteric Enhancers of Human TRH Receptor: Primary Screen for Enhancers; TRHR cells, fluo-8 calcium fluorescence, EC20 TRH enhancement; AID 493056, 2011; 360,000 tested, 0.66% active; enhancement, % at 2 µM; Thyrotropin-releasing hormone receptor (Homo sapiens), P34981; in the data active means enhancement above about 30%; further: 0% is about no effect
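Enhancer read-out: after compound pinning and an initial kinetic agonist-mode read, an EC20 of TRH (10 nM final) was injected and fluo-8 calcium signal (Ex 480/Em 530) followed at 1 s/cycle for 100 cycles in TRHR-expressing cells.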
D1 agonist: Allosteric Agonists of the Human D1 Dopamine Receptor: qHTS. activation, % at 2 µM. HEK293 T-REx D1 cells, calcium flux, agonist mode. 360,000 tested, 1% active; further: 0% is about no effect
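Tetracycline-induced HEK293 TREx D1 cells, force-coupled to calcium signalling, were dye-loaded with a no-wash calcium kit. Compound was pin-added after a 10 s baseline. Fluorescence was read kinetically at 1 cycle/s for 180 s, with calcium rises flagged as agonism.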
D1 PAM: Potentiators of Human D1 Dopamine Receptor: qHTS; D(1A) dopamine receptor (Homo sapiens), P21728; AID 504651, 2011; HEK293 TREx D1 cells, calcium flux, dopamine EC20 potentiation; potentiation, % at 10 µM; 360,000 tested, 0.036% active; in the data active means potentiation above about 30%; further: 0% is about no effect
Starred values were filed as active, the others as inactive; x = not tested or not shown; ! = repeats disagree. The list is not random: actives were taken first. Their share in the collection is about 4.7%. Unless noted, no stated cut-off is given here; in the data, active means activation above about 30%; inactive means the rest.

SMILES	D1 antag	TRHR ag	TRHR enhancer	D1 agonist	D1 PAM
Cc1c(C)c2ccc(OCC(=O)N3CC[C@@]4(O)CCCC[C@H]4C3)cc2oc1=O	-11.3	0.4	4.9	1.9	0.8
NC(=O)c1nc(Nc2ccccc2)sc1NC(=O)c1ccccc1Br	0.0	1.6	5.5	12.6	-3.4
CCc1cc2c(=O)c(-c3nc(C)cs3)coc2cc1OC(C)C(=O)NCCO (stereo not given)	-33.2*	-0.2	-5.8	-0.1	-2.4
COc1ccc(CCCc2nnc(SCC(=O)Nc3ccc(F)cc3)o2)cc1C	-50.0*	-0.7	3.1	1.4	-5.2
Cc1ccc(-c2cn3cccnc3n2)cc1NC(=O)Cc1ccccc1	-72.7*	0.5	4.0	0.9	0.2
CCCSc1ncc(Cl)c(C(=O)N2CCN(c3cccc(Cl)c3)CC2)n1	-6.3	0.4	-5.6	5.0	2.1
Oc1[nH]c(=S)sc1/C=C1\C(c2ccccc2)=Nc2ccccc21	0.1	9.0	-7.2	37.5*	-7.5
Cc1ccc(CNC(=O)c2ccc(OCC3CCCO3)cc2)cc1 (stereo not given)	-70.7*	-0.4	6.2	2.0	-5.8
COc1ccc(NC(=O)Cn2c(=O)n(CCC(=O)NCCc3ccc(OC)c(OC)c3)c(=O)c3ccccc32)cc1Cl	11.2	0.6	6.8	0.3	-0.8
Cc1ccc(CCNC(c2ccc(F)cc2)c2nnc(-c3ccccc3Cl)o2)cc1 (stereo not given)	-12.1	1.6	-8.8	16.9	4.5
COc1ccc(CCNC(=O)C2CCN(S(=O)(=O)c3ccc(C)cc3)CC2)cc1	-34.7*	-0.7	-13.4	8.4	-12.4
Cc1c(CN2CCC(Oc3ccc(C(=O)N4CCCCC4)cc3)CC2)cnn1C	9.1	0.6	-4.4	2.7	-2.3
O=C(CCC1N=C2c3ccccc3N=C(SCc3ccc(F)cc3)N2C1=O)NCCc1ccccc1 (stereo not given)	3.6	-0.2	3.0	3.5	0.7
CCCCOc1ccc(CNC(=O)NS(=O)(=O)c2ccc(OCC)cc2)cc1	-7.1	-0.6	7.6	-0.3	-5.3
CC(=O)Nc1ccc(NC(=O)COc2ccc(-c3ccc(C#N)cc3)cc2)cc1	-4.2	0.3	-4.5	1.2	-11.5
O=C1/C(=C/c2ccc(N3CCCC3)cc2)NC(=S)N1C1CC1	-5.5	91.4*	9.5	204.7*	3.0
CCOC(=O)C1=C(COC(=O)/C=C/c2cc(OC)c(OC)c(OC)c2)NC(=O)NC1C (stereo not given)	-38.8*	-0.1	-0.3	0.8	-4.7
Cc1cc(C(=O)O)ccc1-c1ccc(/C=C2\SC(=O)N(CC(=O)Nc3ccc4c(c3)OCO4)C2=O)o1	-14.8	13.7	-5.4	43.1*	-3.0
O=C(CSCc1ccc(F)cc1)N1CCc2c([nH]c3ccccc23)C1c1ccc(Cl)cc1 (stereo not given)	-30.8*	0.2	1.7	2.5	-0.9
CCC(=O)N1c2ccc(S(=O)(=O)NCCc3ccc(C)cc3)cc2CC1C (stereo not given)	-26.4	0.1	-6.0	11.4	-7.0
CCN(CC)C(=O)c1ccc(Cn2cc([N+](=O)[O-])cn2)o1	-36.8*	-0.4	12.3	6.5	-0.7
CCCCNC(=O)c1onc(CSc2ccc(C)c(C)c2)c1C(=O)O	-32.1*	0.2	2.9	1.4	-1.0
Cc1csc2ncnc(NC3CCN(Cc4ccccc4)CC3)c12	-33.3*	0.3	1.8	21.7	-9.9
Cc1ccccc1C(=O)NCC(=O)OC(C(=O)Nc1cc(C(F)(F)F)ccc1Cl)c1ccccc1 (stereo not given)	-8.3	2.3	-8.4	13.3	-3.8
CS(=O)(=O)c1ccc2nc(NC(=O)c3ccc(Cl)cc3)sc2c1	6.5	0.1	-2.1	2.9	1.1
SMILES	D1 antag	TRHR ag	TRHR enhancer	D1 agonist	D1 PAM
O=c1[nH]c2ccc(NCc3ccc(-c4ccc(Cl)cc4)o3)cc2[nH]1	-8.8	-2.6	9.0	-2.7	-0.5
CCN(Cc1ccccc1)C(=O)c1cc(-c2ccccc2)n[nH]1	-5.2	-0.5	-5.1	1.0	-0.6
Cc1ccc(S(=O)(=O)NCC2CCC(C(=O)NCc3cccnc3)CC2)cc1 (stereo not given)	-32.1*	0.0	-2.4	2.1	-7.0
FC(F)Sc1ccc(NC(=S)NCc2ccccc2)cc1	-31.7*	0.6	-3.4	16.1	-13.2
Cc1cc(=O)n2nc(N3CCC(C(=O)Nc4ccc(C(C)C)cc4)CC3)sc2n1	-2.7	-1.3	2.0	0.5	1.3
Cc1cc(C(=O)NCCc2ccc(S(N)(=O)=O)cc2)c(C)o1	-30.9*	0.0	8.0	3.3	-6.0
N=c1c2c(-c3ccccc3)c(-c3ccccc3)n(Cc3ccco3)c2ncn1CCCN1CCOCC1	4.0	0.9	0.4	6.7	-4.0
O=C(O)CCC(=O)N1CCN(Cc2ccc3c(c2)OCO3)CC1	9.4	0.7	30.7*	0.2	1.5
CC1CC(C)CN(CCCNC(=O)c2cc3c(s2)-c2ccccc2OC3)C1 (stereo not given)	1.0	1.8	9.0	7.3	-1.9
CCC(C)NC(=O)c1ccc(NS(=O)(=O)c2ccc3[nH]c(=O)[nH]c3c2)cc1 (stereo not given)	-32.6*	0.3	-2.2	0.7	-3.1
COc1ccc(CN2COc3ccc4c(-c5ccccc5)cc(=O)oc4c3C2)cc1	-24.6	-1.2	-0.5	27.6	-1.4
O=C(c1ccc(CS(=O)Cc2ccc(Cl)cc2)o1)N1CCN(c2ccccn2)CC1 (stereo not given)	-36.4*	-0.3	-0.3	1.4	-10.8
CCc1ccccc1NC(=O)Cn1c(=O)n(Cc2ccco2)c(=O)c2sc3ccccc3c21	0.7	0.9	3.9	1.8	-1.6
O=C(Nc1cccc(Br)c1)c1cc(-c2ccc3c(c2)OCCO3)on1	-40.8*	-0.7	5.1	15.8	-1.9
CCC(=O)Nc1nc2ccc(NC(=O)COc3ccccc3)cc2s1	-71.8*	-1.1	-21.1	1.8	-3.7
CCCS(=O)(=O)NCCc1sc2nc(-c3ccc(Cl)cc3)nn2c1C	x	1.3	0.1	15.3	-3.8
Cc1cc(-c2nnc(SCC(=O)c3ccc(Cl)cc3)o2)no1	-33.3*	-0.7	4.2	9.4	-6.4
C=CCn1cc(C(=O)N2CCN(C)CC2)c(=O)c2cc(S(=O)(=O)N3CCCC3)ccc21	-1.6	0.1	-2.8	3.3	x
Cc1cccc(CSc2cn(CC(=O)N3CCCC3)c3ccccc23)c1	-1.8	0.4	27.5	11.0	0.1
COc1ccc(C(=O)NNC(=O)C(=O)NC2CCCCC2)cc1	-46.5*	0.2	12.1	4.2	-7.1

Screening data from PubChem.
